Assay [1] concerns the target T1, Aspartate--tRNA(Asp/Asn) ligase (Mycobacterium tuberculosis (strain ATCC 25618 / H37Rv)) (UniProt P9WFW3). Also: in the data most compounds retested in dose-response had high values.
T1 sequence (whole entry): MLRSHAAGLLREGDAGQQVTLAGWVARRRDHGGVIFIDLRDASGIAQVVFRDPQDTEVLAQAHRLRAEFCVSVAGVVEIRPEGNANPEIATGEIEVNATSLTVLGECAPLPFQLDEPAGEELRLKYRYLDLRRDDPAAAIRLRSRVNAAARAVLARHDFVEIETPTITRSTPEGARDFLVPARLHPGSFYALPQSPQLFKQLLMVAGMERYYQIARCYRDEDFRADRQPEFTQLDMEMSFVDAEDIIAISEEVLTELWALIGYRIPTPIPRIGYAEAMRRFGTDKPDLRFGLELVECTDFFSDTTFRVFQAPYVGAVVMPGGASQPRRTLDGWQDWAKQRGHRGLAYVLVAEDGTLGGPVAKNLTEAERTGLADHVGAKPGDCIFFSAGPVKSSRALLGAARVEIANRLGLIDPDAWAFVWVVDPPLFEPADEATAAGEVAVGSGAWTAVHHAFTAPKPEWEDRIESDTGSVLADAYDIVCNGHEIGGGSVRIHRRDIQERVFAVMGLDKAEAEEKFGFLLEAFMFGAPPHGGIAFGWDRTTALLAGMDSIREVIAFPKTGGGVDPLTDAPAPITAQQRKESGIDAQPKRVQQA
As to the kind of experiment: Assay for Asp RNA synthetase-1 from Mycobacterium tuberculosis. Conditions: 30 µM. On the set-up: scale not given: direction of the effect not stated beside the values. The class given is functional.

The target of assay [2] is Shiga toxin 2 (Escherichia coli O157:H7) (UniProt P09385+P09386). The experiment in a line: E. coli 0.157:H7 Shiga Toxin SOP - stx2 screening assay. The class given is functional. On the set-up: scale not given: direction of the effect not stated beside the values. Conditions: 30 µM.

For the molecule `Cc1ccn(-c2ccc(C(=O)N3CCCC(n4ccnc4)C3)cc2)n1` (centres undefined), the Percent Effect is 3.8% in assay [1] and -14.7% in assay [2].

Turning to `CC(C)CNC(=O)c1c(-n2cnnn2)sc2c1CCC2`, the Percent Effect was 8.87% in assay [1] and 2.02% in assay [2].

As to `CNS(=O)(=O)c1ccc(CNC(=O)NCC2CCOC2)cc1` (centres undefined), the results for the Percent Effect in assay [1] and in assay [2] were -4.9% and 25.4%, respectively.

Consider `CCn1c(N)nc2cc(C(=O)NCCc3sccc3C)cnc21`, for which the Percent Effect in assay [1] is 2.47%; in assay [2] it was -89%.

In the case of `O=C(C1CCOCC1)N1CCO[C@H]2[C@@H](OCc3ccncc3)CC[C@@H]21`, the Percent Effect is -4.8% in assay [1] and 22.7% in assay [2].

As for `CC(C)C(NC(=O)NCCNc1ccccn1)c1cccs1` (centres undefined), the Percent Effect in assay [1] amounted to 7.74%; in assay [2], 3.04%.

On to `CN(C)S(=O)(=O)N1CCC(Oc2ccc(C#N)cc2)CC1`, for which the Percent Effect in assay [1] is 0.641%; in assay [2] it was -1.14%.

Consider `CCc1ccc(CN2CCC3(CC2)CC(N2CCN(C)CC2)CO3)cc1` (centres undefined), for which the Percent Effect in assay [1] turned out to be 2.64%; in assay [2] it was 1.21%.

As for `Cc1c(C2CCCN(C(=O)C3CC3)C2)n2c(nc1=O)CCC2` (centres undefined), the Percent Effect in assay [1] is -0.253%; in assay [2], 10.2%.

Consider `CCOc1ccccc1OC1CCN(C(=O)c2nc(=O)[nH][nH]2)CC1`, for which the Percent Effect in assay [1] is -1.63%; in assay [2], -11.2%.

Turning to `CCN1CC(C(=O)NC(C)(C)CNC(=O)OC(C)(C)C)CC1=O` (centres undefined), the Percent Effect in assay [1] turned out to be 4.36%; in assay [2] it was 15.4%.

As for `Cc1cnn(C2CCCN(C(=O)CCCOc3cccc(F)c3)C2)c1` (centres undefined), the Percent Effect in assay [1] was -4.03%; in assay [2] it was 11.8%.

With `COc1ncc(C2(O)CCN(Cc3c(F)cccc3F)CC2)c(OC)n1`, the Percent Effect worked out at 2.49% in assay [1] and 71.8% in assay [2].

As for `CCN(C)Cc1cnc(S(=O)(=O)CC)n1CCOC`, the Percent Effect in assay [1] is -5.11%; in assay [2], -0.758%.

For `Cc1cc(F)ccc1CN1CCCC2(C1)OCCO2`, the figures for the Percent Effect in assay [1] and in assay [2] were -5.59% and 10.5%, respectively.

For the molecule `Cc1ccc(NC2CCN(C(=O)c3cc[nH]n3)CC2)nn1`, the Percent Effect in assay [1] is -1.83%; in assay [2], 18.1%.

`NC(=O)C1CN(C(=O)Nc2ccccc2-c2cccs2)CCO1` (centres undefined): the Percent Effect was -9.88% in assay [1] and -14.7% in assay [2].

In the case of `O=C(c1n[nH]c2ccccc12)N1CCCC1c1noc(C2CC2)n1` (centres undefined), the Percent Effect in assay [1] was -5.34%; in assay [2], 9.03%.

For the molecule `CCOc1ncccc1NC(=O)NC1CCCN(c2ncccn2)C1` (centres undefined), the results for the Percent Effect in assay [1] and in assay [2] were 0.879% and -17.5%, respectively.

With `CCOCC(O)CN1CCN(C(=O)CC(C)C)CC1` (centres undefined), the Percent Effect was -2.19% in assay [1] and 18.6% in assay [2].

As for `CN(C)C(=O)N1CCc2c(nnn2C)C1COCc1ccccc1` (centres undefined), the results for the Percent Effect in assay [1] and in assay [2] were 1.92% and -16.6%, respectively.

Take `Cc1cnn(CCNCC(=O)NCC2(c3ccccc3)CCC2)c1`: the Percent Effect in assay [1] worked out at 4.12%; in assay [2] it was 22.9%.

For `Cc1cccc(C(=O)NC2CCN(c3cnn(C)c3)C2=O)n1` (centres undefined), the Percent Effect is 2.04% in assay [1] and -29.9% in assay [2].

`CC(C)c1nccn1C1CCCN(C(=O)c2cnn(C)c2C2CC2)C1` (centres undefined): the Percent Effect in assay [1] is -1.74%; in assay [2], 28.9%.

As to `O=C(c1ccc[nH]1)N1CCn2cc(Cn3cncn3)nc2C1`, the values for the Percent Effect in assay [1] and in assay [2] were 1.43% and -6.64%, respectively.

For the molecule `O=c1c2ccccc2nc2n1C(CSc1ccc(Cl)cc1Cl)CN2` (centres undefined), the Percent Effect was 4.53% in assay [1] and 9.69% in assay [2].

For `CNC(=O)[C@@]12CCC3(CCN(C(C)=O)CC3)[C@@H]1CN(S(C)(=O)=O)C2`, the Percent Effect was -0.917% in assay [1] and -15.9% in assay [2].

Turning to `COc1ccc(NC(=O)CNc2cccc3c2CCCC3)c(OC)c1`, the Percent Effect in assay [1] is 1%; in assay [2] it was -28.6%.

Turning to `C[C@H]1C[C@@H]2CCN(C(=O)c3cccn3C)C[C@H]2O1`, the Percent Effect in assay [1] was -3.96%; in assay [2], -0.37%.

In the case of `CCCC1CCCN(Cc2csc(-c3cnn(C)c3)n2)CC1` (centres undefined), the figures for the Percent Effect in assay [1] and in assay [2] were -1.75% and 20.9%, respectively.

As for `O=C(NCCNc1ncccn1)C1CCN(CC(F)(F)F)CC1`, the Percent Effect in assay [1] was found to be 2.17%; in assay [2], 21.6%.

As to `Cc1ccc(CNCc2nnc3n2CC(C(F)(F)F)CC3)cc1` (centres undefined), the Percent Effect in assay [1] is -6.08%; in assay [2], -16%.

For the molecule `CN(Cc1ccccn1)C1COC2(CCN(Cc3cccnc3)CC2)C1` (centres undefined), the results for the Percent Effect in assay [1] and in assay [2] were -2.07% and -24.6%, respectively.

On to `Cn1nccc1C(=O)N1CCOC(Cc2cccnc2)C1` (centres undefined), for which the results for the Percent Effect in assay [1] and in assay [2] were -0.485% and -23.7%, respectively.

Turning to `COCC1COCCC12CCN(C(=O)CCc1ccccc1)CC2` (centres undefined), the Percent Effect is 3.96% in assay [1] and -14.9% in assay [2].

With `c1cncc(OCC2CN(Cc3ccco3)Cc3nccn3C2)c1` (centres undefined), the Percent Effect was -1.34% in assay [1] and -17.2% in assay [2].

Regarding `Cc1c(I)cccc1C(=O)NCC1(CO)CC1`, the values for the Percent Effect in assay [1] and in assay [2] were 0.747% and 0.906%, respectively.

For `COC(=O)CC(c1cnn(C)c1)c1oc(C)cc(=O)c1O` (centres undefined), the Percent Effect in assay [1] is -0.166%; in assay [2] it was -13.2%.

For `CCc1[nH]ncc1C(=O)N1CCCC(n2ccnc2C(C)C)C1` (centres undefined), the Percent Effect in assay [1] is 4.54%; in assay [2] it was 5.75%.

Consider `OCCN1CCN(Cc2coc(-c3ccc(Cl)cc3)n2)CC1`, for which the Percent Effect in assay [1] was 4.16%; in assay [2] it was 3.75%.

Take `CCOCCN1CCn2c(C)nnc2C1`: the Percent Effect in assay [1] is 1.76%; in assay [2], -30.6%.

Turning to `Cc1cnn(CCNCc2ccccc2Oc2cccnc2)c1`, the Percent Effect is 10.1% in assay [1] and -15.5% in assay [2].

Turning to `CCC(CC)c1cc(CNC(=O)N2CCOC(C)C2)on1` (centres undefined), the figures for the Percent Effect in assay [1] and in assay [2] were -0.437% and -11.9%, respectively.

For `CC(C)N1CCC(Cc2cnc(-c3cccc(C(=O)O)c3)cn2)C1` (centres undefined), the Percent Effect in assay [1] is -5.2%; in assay [2], 16%.

As for `CC(c1nc(C2CC2)no1)N1CCN(Cc2cccc(C#N)c2)CC1` (centres undefined), the Percent Effect in assay [1] is -3.08%; in assay [2] it was 9.24%.

Turning to `Cc1cnn(C2CCCN(C(=O)c3cc(C)sc3C)C2)c1` (centres undefined), the figures for the Percent Effect in assay [1] and in assay [2] were -4.82% and -24.8%, respectively.

Take `OC1(Cn2ccc3ncccc32)CCN(Cc2ccccn2)CC1`: the Percent Effect in assay [1] was 11.7%; in assay [2], -31.8%.

For the molecule `CCOCC(O)CN1CCN(C(=O)c2cc(F)ccc2C)CC1` (centres undefined), the Percent Effect in assay [1] is -0.759%; in assay [2] it was 9.83%.

Regarding `CCN(CC)C1CCN(C(=O)NCc2nncn2CC)CC1`, the Percent Effect in assay [1] was -0.573%; in assay [2], -26%.

As for `COc1ccccc1C(=O)N1Cc2cc(C)ccc2OCC1CN(C)C` (centres undefined), the Percent Effect in assay [1] was 1.89%; in assay [2] it was -7.43%.

Take `Cc1cc(C)n(CC(=O)NC(Cc2ccsc2)c2ccccn2)c(=O)n1` (centres undefined): the Percent Effect in assay [1] is -2.19%; in assay [2], -15.3%.

As to `COC(=O)CCc1c(C)nn(-c2nc(C)cc(=O)[nH]2)c1C`, the Percent Effect in assay [1] is -5.2%; in assay [2] it was -12.7%.

The values are drawn from ChEMBL document CHEMBL3988442, “University of Dundee, Small-Polar-MMV Screening Library” (2021).
